# ELG1 genotox: genotoxicity induction in ELG1-luciferase HEK293T cells | HEK293T ELG1-luciferase reporter, luminescence, 16 h | AID 504466 | Potency, µM (highest dose often 46 µM), inactives show top-dose activity change, positive = activation, hits mostly activators | hit rate 1.3% among 330,000; further: % of control where 0% means no effect; nearly all actives have a fitted effect of over 60% in size
#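 HEK293T cells expressing luciferase-tagged ELG1 were exposed to compound or DMSO vehicle for 16 hr at 37 °C and 5% CO2. Luciferase activity was then measured with ONE-Glo after 30 min at room temperature.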
# FLuc modulator: inhibits or activates purified firefly luciferase, miR-21 counter-screen; P08659; purified FLuc, Km substrates, luminescence inhibition; Potency, µM (titrated, usually from 57.5 µM), inactives show at the highest dose activity change, negative = inhibition, usual class: inhibitors; hit rate 6.9% among 360,000;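 further: plate controls were vehicle for no effect and reference inhibitor for full effect; nearly all actives have a fitted effect of over 55% in size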
# Target sequence (P08659 whole entry, looked up): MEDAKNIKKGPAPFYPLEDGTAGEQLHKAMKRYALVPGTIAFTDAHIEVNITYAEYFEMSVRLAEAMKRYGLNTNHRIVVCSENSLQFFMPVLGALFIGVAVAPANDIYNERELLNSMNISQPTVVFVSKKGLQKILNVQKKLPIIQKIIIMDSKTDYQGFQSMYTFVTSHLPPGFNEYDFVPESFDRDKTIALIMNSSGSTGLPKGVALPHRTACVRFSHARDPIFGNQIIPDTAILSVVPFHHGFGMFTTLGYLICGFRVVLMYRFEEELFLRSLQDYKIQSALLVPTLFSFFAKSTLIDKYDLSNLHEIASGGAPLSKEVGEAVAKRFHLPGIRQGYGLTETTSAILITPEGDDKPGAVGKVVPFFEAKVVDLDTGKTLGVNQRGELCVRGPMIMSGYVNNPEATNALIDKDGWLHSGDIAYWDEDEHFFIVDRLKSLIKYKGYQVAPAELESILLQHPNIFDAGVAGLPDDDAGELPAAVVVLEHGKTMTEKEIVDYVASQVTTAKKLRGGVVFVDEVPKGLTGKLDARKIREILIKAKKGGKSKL
#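 Purified P. pyralis luciferase, 10 nM final, with Km-level 10 uM D-luciferin and 10 uM ATP in 50 mM Tris acetate pH 7.5, 10 mM Mg acetate, 0.01% Tween-20, 0.05% BSA; 6-point qHTS titration about 60 µM downward; luminescence read.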
# Rab9 promoter act: activators of Rab9 promoter; Potency, µM (series often up to 9.22 µM), inactives show top-dose activation, negative = inhibition, hits mostly activators; AID 485297; hit rate 2.8% among 320,000; Huh7 Rab9 promoter-luciferase reporter, luminescence, 24 h; further: % of control where 0% means no effect; nearly all actives have a fitted effect of over 60% in size
#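 Huh7 cells stably carrying a Rab9 promoter-luciferase reporter, 1500 cells per well in OP-MEM I with 10% FBS, treated with compound 24 hours at 37C. Luciferase activity read by luminescence after 10 minutes with Amplite reagent.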
# SMN2 splice up: increases expression of the SMN2 splice variant. HEK293 SMN2-luciferase splicing reporter, luminescence, 30-36 h. Potency, µM (highest dose often 46.1 µM), without a hit: at the highest dose activity change, positive = activation, most hits filed as activators. hit rate 2.8% among 210,000; further: % of control where 0% means no effect; nearly all actives have a fitted effect of over 55% in size
#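 HEK293 cells carry an SMN2 minigene-luciferase reporter in which exon 7 inclusion puts luciferase in frame. Cells were seeded at 2000 cells/well, attached for 10-12 hours, then exposed to compounds for 30-36 hours at 37C before ONE-Glo luminescence.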
# NPC1 promoter act: activators of NPC1 promoter. AID 485313. Huh7 NPC1 promoter luciferase reporter, 24 h. Potency, µM (doses to about 9.22 µM), for the others: at the top dose activation, actives largely listed as activators. hit rate 2.4% among 320,000; further: % of control where 0% means no effect; nearly all actives have a fitted effect of over 60% in size
#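 Quantitative HTS used a cell-based reporter: Huh7 cells stably bearing the NPC1 promoter upstream of luciferase were treated with compounds for 24 h, and promoter activation was read as luminescence.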
# ELG1 DNA repair: inhibitors of ELG1-dependent DNA repair in HEK293T cells. Potency, µM (doses to about 46.1 µM), for inactives: at the top dose activity change, negative = inhibition, usual class: inhibitors. HEK293T ELG1-luciferase reporter, luminescence, 16 h; DNA damage induced by 5-fluorouridine. hit rate 2.3% among 330,000; further: on the % scale 0 is the no-effect control and ±100 the full control effect; nearly all actives have a fitted effect of over 55% in size
#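 HEK293T cells expressing luciferase-tagged ELG1 (2,000/well) received 5-Fluorouridine plus compound or DMSO for 16 hr at 37 °C. Luciferase was read by ONE-Glo luminescence after 30 min at room temperature.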
# * marks the source's active call; other numbers are inactive results; ? = inconclusive; · = not tested or not shown; [ ] = another dose, or the depositor's remark. An excerpt weighted towards active compounds, which were near 9.2% of everything screened. The call rests on the fitted dose curve; in most records, active means well fitted curve in the direction sought with a large enough effect; inconclusive means small, poorly fitted or top-dose-only effect, or another doubt; inactive means no such curve, though single readings can be large; an effect the other way counts as inactive or inconclusive. Potency means the concentration at half of the fitted maximal effect.
SMILES,ELG1 genotox,FLuc modulator,Rab9 promoter act,SMN2 splice up,NPC1 promoter act,ELG1 DNA repair
CCn1ccc(C(=O)Nc2cccc(Cl)c2)n1,?,11µM*,1.4µM*,13µM*,3.5µM*,?
CCOC(=O)c1cnc2ccc(C)cc2c1Nc1ccc(N(CC)CC)cc1,·,?,·,-62%,·,·
CCCCc1nc2c(c3c1C[C@H](C)OC3)CN(S(=O)(=O)c1ccc(C#N)cc1)CC2,·,·,·,-5%[9.22 µM],·,·
Cc1cccn2cc(-c3ccc(F)cc3)cc12,9%,?,10%,2%,1%,18%
c1cncc(-c2nc3c(ccc4ccccc43)[nH]2)c1,7%,11µM*,?,8%,?,?
CSc1ccc(/C=C(\C#N)C(=O)NC2CCCCC2)cc1,1%,3%,-4%,-7%[1.84 µM],-2%,?
COc1cccc(C2=NOC(C(=O)Nc3cc(OC)c(OC)c(OC)c3)C2)c1 (centres undefined),-6%,2%,12%,-21%,-4%,18µM*
CC(C)n1c(SCC(=O)Nc2ccccc2N2CCOCC2)nc2c1c(=O)n(C)c(=O)n2C,-3%,1%,0%,-30%,-1%,?
COc1ccccc1NC(=O)c1ccc(CSc2ncccn2)cc1,5%,17µM*,-1%,·,-1%,17%
Cc1cc(=O)oc2cc(NC(=O)c3cc(F)ccc3F)ccc12,?,3%,2.5µM*,·,?,?
CCOC(=O)C1=C(O)c2ccccc2C(=O)/C1=C\c1ccc(CC)cc1,-6%,3.4µM*,2%,?,2%,20%
N#C/C(=C\c1ccccc1[N+](=O)[O-])C(=O)NCc1ccccc1,-2%,-6%,2%,·,-3%,1.8µM*
COc1ccc(NC(=O)Nc2nnc(N3CCCC3)s2)cc1,·,3%,·,·,·,·
NC(=O)COc1ccc(-c2noc(COc3ccccc3[N+](=O)[O-])n2)cc1,4%,-8%,27%,1%,17%,?
Cc1ccc2nc(N3C(=O)C(O)=C(C(=O)c4cc5ccccc5o4)C3c3cccs3)sc2c1 (centres undefined),?,4.8µM*,21%,9%,27%,?
COc1ccc(-n2nc(C(=O)NCC(=O)N3CC(C)CC(C)C3)c3ccccc3c2=O)cc1OC (centres undefined),-15%,?,0%,·,0%,?
Cc1ccccc1C(=O)N1CCc2cc(-c3nc(NC(=O)Cc4ccc5c(c4)OCO5)sc3C)ccc21,0%,2%,-20%,-64%,-23%,?
CC1(C)CCC(=O)N2CC[C@H]3C[C@H](OC(=O)Nc4ccccc4)C[C@@H]1[C@H]32,19%,19µM*,?,·,?,?
OC1(c2ccc(F)cc2)CSC(=Nc2cccnc2)N1Cc1ccco1 (centres undefined),-6%,-2%,-2%,-8%,-2%,23µM*
O=C(Nc1cccc(OC(=O)c2ccc(Br)o2)c1)c1ccccc1,?,?,1%,·,4%,?
O=C(OCc1csc(-c2ccccc2)n1)c1cccs1,?,0.54µM*,?,14%,?,?
C=CCOc1cccc(C(=O)Nc2ncn[nH]2)c1,1%,-18%,5%,·,9%,3%
CCc1noc(C)c1C(=O)NNC(=O)c1ccccc1Cl,1%,11%,-4%,·,2%,1%
COc1ccc(/C=N/NC(=O)c2ccc(COc3ccccc3Cl)o2)cc1,13%,2.7µM*,17%,14%,18%,?
CCc1nnc(NC(=O)c2ccc(S(=O)(=O)N(C)c3ccccc3)cc2)o1,-14%,-17%,-7%,-101%,-8%,7.3µM*
SMILES,ELG1 genotox,FLuc modulator,Rab9 promoter act,SMN2 splice up,NPC1 promoter act,ELG1 DNA repair
O=C1NN(c2ccccc2)C(=O)/C1=C\c1ccccc1,8%,17µM*,-2%,·,-1%,-13%
Cc1ccc(NC(=O)CSc2nccn2Cc2ccc3c(c2)OCO3)c(C)c1,·,-3%,·,·,·,·
Cc1ccc(Cn2nc(-c3ccccc3)nc2-c2ccccc2)cc1,?,15µM*,3.5µM*,?,?,?
COc1ccc(NC(=O)CN(C)C(=O)c2cn(-c3ccccc3)nc2-c2ccc(Cl)cc2)cc1,-5%,-18%,-15%,·,6%,?
COc1cccc(C(=O)NNC(=O)c2cccnc2)c1,-1%,4%,0%,·,-3%,0%
Cc1ccccc1C(=O)Nc1sc2c(c1C(=O)O)CCC2,-5%,19µM*,-13%,5%,-1%,-11%
O=C(CSc1nc2ccccc2nc1Cc1ccc(F)cc1)Nc1ccc2c(c1)OCO2,·,-1%,·,·,·,·
COc1cccc(C(=O)Nc2ccc3[nH]ncc3c2)c1,?,11µM*,3.5µM*,·,2.8µM*,?
O=C(Nc1ccccc1)c1ccc(NCC2CCCO2)c([N+](=O)[O-])c1 (centres undefined),14%,?,?,18µM*,?,?
Cc1cccc(NC(=O)c2ccc(COc3ccc4ccccc4c3)o2)n1,-1%,?,5%,·,14%,-7%
C(=C\c1nccc2c1[nH]c1ccccc12)/c1ccccc1,-5%,7.6µM*,?,·,?,?
c1csc(-c2nnc(-c3ccc(N4CCOCC4)cc3)o2)c1,1.3µM*,1.2µM*,0.63µM*,1.3µM*,0.35µM*,?

# Bioassay records deposited in PubChem BioAssay by National Center for Advancing Translational Sciences (NCATS).
